Screening data deposited in PubChem by National Center for Advancing Translational Sciences (NCATS).
Only some compounds are listed: those with a hit (about 11% of all), similar ones and a draw of the others.
VP16 counter: inhibits Gal4-VP16 luciferase reporter, ROR gamma counter-screen; Drosophila S2 Gal4-VP16 UAS-luciferase, luminescence, 20 h; Potency, µM (doses to about 53.6 µM), for inactives: at the highest dose activity, negative = inhibition, actives largely listed as inhibitors; 310,000 tested, 3.5% active; AID 2546;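 note: Gal4-VP16 expression switched on by copper sulfate through the metallothionein promoter; potency is the fitted concentration of half-maximal effect; % is set by controls: 0 for no effect and ±100 for the full control effect; nearly all actives have a fitted effect of over 50% in size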
RORgamma inh: blocks mouse ROR gamma transcriptional activity; 310,000 tested, 5.4% active; Drosophila S2 Gal4-RORgamma UAS-luciferase reporter, 20 h; Potency, µM (top dose mostly 53.6 µM), inactives show top-dose activity change, negative = inhibition, usual class: inhibitors; note: potency is the fitted concentration of half-maximal effect; % is set by controls: 0 for no effect and ±100 for the full control effect; nearly all actives have a fitted effect of over 60% in size
Target sequence (P51450 whole entry, looked up, the tested form may be a part): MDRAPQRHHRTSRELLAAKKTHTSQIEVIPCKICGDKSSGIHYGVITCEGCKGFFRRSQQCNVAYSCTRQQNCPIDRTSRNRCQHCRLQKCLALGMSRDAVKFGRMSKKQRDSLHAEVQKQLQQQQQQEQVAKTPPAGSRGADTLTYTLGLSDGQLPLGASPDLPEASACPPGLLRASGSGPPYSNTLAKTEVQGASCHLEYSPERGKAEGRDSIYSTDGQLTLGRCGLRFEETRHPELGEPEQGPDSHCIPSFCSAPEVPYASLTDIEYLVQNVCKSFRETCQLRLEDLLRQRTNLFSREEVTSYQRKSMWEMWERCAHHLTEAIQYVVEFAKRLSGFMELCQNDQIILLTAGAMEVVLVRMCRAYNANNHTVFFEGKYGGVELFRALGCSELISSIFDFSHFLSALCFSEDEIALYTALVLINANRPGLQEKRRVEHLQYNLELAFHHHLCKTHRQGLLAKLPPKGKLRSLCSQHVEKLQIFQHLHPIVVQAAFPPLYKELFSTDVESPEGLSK
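In this cell-based reporter format, copper sulfate (700 uM final) drives Gal4–ROR gamma fusion expression from a metallothionein promoter in Drosophila Schneider cells; compounds preincubated 1 hr, reporter read after 20 hr at ambient temperature.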
SW480 rereplic: DNA re-replication induction in SW480 cells; AID 624297; SW480 DNA re-replication, Hoechst DNA content imaging, 48 h; Potency, µM (titrated, usually from 46.1 µM), for the others: at the top dose re-replication activation, actives largely listed as activators; 340,000 tested, 1.8% active; note: potency is the fitted concentration of half-maximal effect; % of control where 0% means no effect; nearly all actives have a fitted effect of over 55% in size
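250 cells/well; 23 nL cpd via pin tool; 48 hr, 37 C, 5% CO2; Hoechst 40 min; imager read of total nuclear intensity, ex 405/em 500-530 nm.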
IL-1B inflam inh: inflammasome signaling inhibition, IL-1 beta readout | THP-1 LPS/ATP IL-1B secretion, AlphaLISA, 16 h; stronger effect = lower value | activity change, % at 57.5 µM | 360,000 tested, 4.7% active; in the data active = activity change below about -50%; inconclusive = mostly about -30% to -49%; note: % is set by controls: 0 for no effect and ±100 for the full control effect
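Secreted IL-1B measured by AlphaLISA bead assay after 16 h compound exposure of THP-1 cells; compounds (final up to 57.5 uM) added 1 h before LPS (250 ng/mL) and ATP (1.25 mM) stimulation; lower signal means less secretion.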
MCF10A rerep: inducers of DNA re-replication in MCF 10A breast cells. MCF 10A DNA re-replication, Hoechst nuclear intensity, 48 h. Potency, µM (titrated, usually from 46.1 µM), for inactives: at the highest dose activity, positive = re-replication, most hits filed as activators. 350,000 tested, 2.9% active. AID 624296; note: potency is the fitted concentration of half-maximal effect; % of control where 0% means no effect; nearly all actives have a fitted effect of over 50% in size
Active calls of the source: *; [ ] = dose if it differs, or a comment. Unless noted, calls come from the whole dose curve; as a rule, active = well fitted curve in the direction sought with a large enough effect; inconclusive = small, poorly fitted or top-dose-only effect, or another doubt; inactive = no such curve, though single readings can be large; an effect the other way counts as inactive or inconclusive.

For Cc1cccc(/C=N/NC(=O)Cc2cccs2)c1 the results were VP16 counter 17%, RORgamma inh 30%, SW480 rereplic 1%, IL-1B inflam inh 17 and MCF10A rerep -4%.
`C/C(=C(/CCOC(=O)C(C)C)SS/C(CCOC(=O)C(C)C)=C(\C)N(C=O)Cc1cnc(C)nc1N)N(C=O)Cc1cnc(C)nc1N` gave VP16 counter -3%, RORgamma inh 10%, SW480 rereplic -3% and MCF10A rerep 2%.
O=c1c(-c2ccccc2)nc2cnc(N3CCNCC3)nc2n1C1CC1 was read as VP16 counter -7% and RORgamma inh -29%.
Screening COc1ccccc1-c1cnc(C(O)c2ccc(C)cc2)[nH]1 (centres undefined) returned IL-1B inflam inh 0.
`O=C1/C(=C/c2ccco2)N=C(N2CCCCC2)N1c1ccccc1` gave VP16 counter 0%, RORgamma inh -17%, SW480 rereplic inconclusive, IL-1B inflam inh -8 and MCF10A rerep inconclusive.
Screening O=C(CSc1ncnc2scc(-c3ccccc3)c12)N1CCN(Cc2ccc3c(c2)OCO3)CC1 returned VP16 counter inconclusive, RORgamma inh 22µM*, SW480 rereplic 1%, IL-1B inflam inh -25 and MCF10A rerep inconclusive.
`COc1ccc(CC(=O)Nc2nc(-c3ccc(OC)c(OC)c3)cs2)cc1OC` gave VP16 counter inconclusive, RORgamma inh inconclusive, SW480 rereplic 1%, IL-1B inflam inh -86* and MCF10A rerep 0%.
For COC(=O)c1ccc(Nc2nnc(-c3ccc(C)c(S(=O)(=O)NCC4CCCO4)c3)c3ccccc23)cc1 (centres undefined) the results were VP16 counter 2%, RORgamma inh 8%, SW480 rereplic 8%, IL-1B inflam inh -63* and MCF10A rerep inconclusive.
Cn1ncc([N+](=O)[O-])c1C(=O)Nc1ccc(C2CCCCC2)cc1 was read as VP16 counter 5%, RORgamma inh -5%, SW480 rereplic 12µM*, IL-1B inflam inh 0 and MCF10A rerep -3%.
`Cc1cccc(NC2=NC(=S)N(CC#N)C23CCCCC3)c1` gave VP16 counter inconclusive, RORgamma inh 11µM*, SW480 rereplic -1%, IL-1B inflam inh -21 and MCF10A rerep 0%.
For CC(C)[C@H](NC(=O)c1ccccc1F)C(=O)NC1CCCCCCC1 the results were SW480 rereplic -3%, IL-1B inflam inh 11 and MCF10A rerep 18µM*.
CC(NC(=O)Nc1ccccc1Cl)c1ccc2c(c1)OCO2 (centres undefined) was read as VP16 counter 6%, RORgamma inh 26%, SW480 rereplic 0%, IL-1B inflam inh -3 and MCF10A rerep inconclusive.
For COc1ccc2c(c1)Cc1sc(NC(=O)c3cccs3)nc1-2 the results were VP16 counter inconclusive, RORgamma inh 7.9µM*, SW480 rereplic 1%, IL-1B inflam inh -13 and MCF10A rerep -180%[0.0737 µM].
`COc1cccc(NC(=O)Nc2cccc(C)n2)c1` gave VP16 counter -11%, RORgamma inh 9%, SW480 rereplic 1%, IL-1B inflam inh -28 and MCF10A rerep 1%.
Screening CC(=O)NN1C(=O)c2ccc3c4c(ccc(c24)C1=O)C(=O)N(NC(C)=O)C3=O returned VP16 counter 11µM*, RORgamma inh 11µM*, SW480 rereplic inconclusive, IL-1B inflam inh 82 and MCF10A rerep inconclusive.
For NC(N)=N/N=C/c1cccc([N+](=O)[O-])c1O the results were VP16 counter -10%, RORgamma inh -8%, SW480 rereplic -2%, IL-1B inflam inh 0 and MCF10A rerep 0%.
Cc1onc(-c2c(Cl)cccc2Cl)c1C(=O)Nc1nccs1 was read as VP16 counter inconclusive, RORgamma inh 10µM*, SW480 rereplic -2%, IL-1B inflam inh 27 and MCF10A rerep 30%.
`CC(=O)OCC(NC(=O)C(CCCCNC(=O)OCc1ccccc1)NC(=O)OC(C)(C)C)C1OC(n2cc(F)c(=O)[nH]c2=O)C(OC(C)=O)C1OC(C)=O` (centres undefined) gave VP16 counter 12% and RORgamma inh 23%.
Screening c1ccc(CCNc2nc3ccccc3n3nnnc23)cc1 returned VP16 counter -3%, RORgamma inh 33%, SW480 rereplic -1%, IL-1B inflam inh -7 and MCF10A rerep 3%.
`CCOC(=O)/C(C#N)=C1\Nc2ccccc2N=C1N(CC(C)C)CC(C)C` gave VP16 counter 5%, RORgamma inh -6%, SW480 rereplic -2%, IL-1B inflam inh -59* and MCF10A rerep -7%.
CC(=O)N1C[C@@H](CO)[C@@H](N(C)C(=O)C2CCCCC2)C[C@H]1c1ccccc1 was read as IL-1B inflam inh -14.
`CCCn1nnc(NC(=O)C(C)C)n1` gave VP16 counter -2%, RORgamma inh 12%, SW480 rereplic -29%, IL-1B inflam inh -3 and MCF10A rerep -4%.
For N#CC1=C2N=C(N)c3c(sc4c3CCCCC4)N2C2=C(C(=O)CCC2)C1c1ccccc1 (centres undefined) the results were VP16 counter inconclusive, RORgamma inh 11µM*, SW480 rereplic -1%, IL-1B inflam inh 49 and MCF10A rerep 14%.
`CCOC(=O)c1cnc(SCC(=O)Nc2sc(C)c(C)c2C#N)nc1N` gave VP16 counter -5%, RORgamma inh -1%, SW480 rereplic 21µM*, IL-1B inflam inh 73 and MCF10A rerep 0%.
Cc1[nH]n(-c2ccccc2)c(=O)c1C(C[N+](=O)[O-])c1ccc(Br)cc1 (centres undefined) was read as VP16 counter -26%, RORgamma inh inconclusive, SW480 rereplic inconclusive, IL-1B inflam inh -15 and MCF10A rerep 3.3µM*.
For COc1ccc(N2C(=O)/C(=C/c3ccc([N+](=O)[O-])cc3)N=C2C)c(OC)c1 the results were VP16 counter 7.9µM*, RORgamma inh inconclusive, SW480 rereplic 1%, IL-1B inflam inh 8 and MCF10A rerep 25%.
`C=CC[C@@H]1C=C[C@H](ON=C(C)C)[C@H](CO)O1` gave VP16 counter -8%[10 µM] and RORgamma inh -8%[10 µM].
COc1ccc(NC(=O)C(=O)c2cn(CC(=O)N3CCCC3)c3ccccc23)cc1 was read as VP16 counter 22%, RORgamma inh 19%, SW480 rereplic 0.46µM*, IL-1B inflam inh 125 and MCF10A rerep inconclusive.
`CCNc1nc(NCC)n2c(SC(C(=O)Nc3cc(C)ccc3OC)c3ccccc3)nnc2n1` (centres undefined) gave VP16 counter -2%, RORgamma inh 31%, SW480 rereplic 2%, IL-1B inflam inh -104* and MCF10A rerep 17%.
For CC(=O)Nc1ccc(S(=O)(=O)N(C)CC(=O)OCC(=O)c2ccc3c(c2)NC(=O)CO3)cc1 the results were SW480 rereplic -2%, IL-1B inflam inh 12 and MCF10A rerep 1%.
COc1ccc(C(=O)NC(=S)N2CCCCC2)cc1[N+](=O)[O-] was read as VP16 counter 1.3µM*, RORgamma inh 0.89µM*, SW480 rereplic -4%, IL-1B inflam inh -5 and MCF10A rerep 3%.
